The record followed here is PubChem BioAssay (Tox21).

A short description of assay [1]: Human pregnane X receptor (PXR) small molecule agonists, qHTS cell viability counter screen (AID 1346977). Further: nearly all actives have a fitted effect of over 50% in size. Further: potency means the concentration at half of the fitted maximal effect. An outline of the steps:
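Readout is CellTiter-Fluor fluorescence from PXR-Luc HepG2 cells. Plated cells rested 5hr, then were treated with compounds for 24hr at 37C and 5% CO2, with reagent present during the last hour.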

A short description of assay [2]: Caspase-3/7 induction in HepG2 cells by small molecules, qHTS assay (AID 1346978). Further: nearly all actives have a fitted effect of over 15% in size. An outline of the steps:
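Wild-type HepG2 cells (2,000/well) were settled 5 h at 37 C, 5% CO2, then exposed to compounds in DMSO for 17 h. Caspase-3/7 activity was read by luminescence 30 min after adding Caspase-Glo 3/7 reagent at room temperature.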
(In qHTS, concentration-response curves come from the screen itself.)

The nature of assay [3]: Caspase-3/7 induction in CHO-K1 cells by small molecules, qHTS cell viability counter screen (AID 1346979). Further: nearly all actives have a fitted effect of over 35% in size. An outline of the steps:
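To flag cytotoxic compounds, treated CHO-K1 wild-type cells were given CellTiter-Fluor at 16hr and read fluorescently after 1hr at 37C; the caspase-3/7 luminescence was measured in these same wells.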

Assay [4] is described as follows: Caspase-3/7 induction in CHO-K1 cells by small molecules, qHTS assay (AID 1346980). Further: nearly all actives have a fitted effect of over 15% in size. An outline of the steps: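 Wild-type cells were seeded at 1,500 per well and settled 5 hr at 37 C, 5% CO2, then exposed to DMSO-dissolved compounds for 17 hr. Caspase-Glo 3/7 reagent was added, and luminescence was read after 30min at room temperature.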
The nature of assay [5]: Caspase-3/7 induction in HepG2 cells by small molecules, qHTS cell viability counter screen (AID 1346981). Further: series mostly up to about 92 µM; nearly all actives have a fitted effect of over 30% in size. An outline of the steps: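 Wild-type HepG2 cells (2,000/well) were allowed to settle for 5 hr at 37 C, 5% CO2, then dosed with compounds in DMSO by pin transfer. After 16 hr at 37 C, CellTiter-Fluor was added and fluorescence read 1 hr later.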
Assay [6] addresses Cytochrome P450 2D6 (Homo sapiens) (UniProt P10635). As to the kind of experiment: Cytochrome P450 Family 2 Subfamily D Member 6 (CYP2D6) small molecule antagonists: luciferase reporter qHTS assay (AID 1671196). Further: nearly all actives have a fitted effect of over 50% in size. Further: potency means the concentration at half of the fitted maximal effect. The essentials: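 CYP2D6 enzyme–substrate mix was held with compound for 10 min at room temperature, then NADPH regeneration solution was added and the reaction ran 1 h at room temperature. Luciferin product was detected by luminescence after 20 min with detection reagent.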
On the technique in general: A reporter such as luciferase makes a cellular process visible.

Assay [7] addresses Nuclear receptor subfamily 1 group I member 2 (Homo sapiens) (UniProt O75469). Kind of assay: Human pregnane X receptor (PXR) small molecule agonists, qHTS assay (AID 1346982). Further: nearly all actives have a fitted effect of over 35% in size. Further: potency means the concentration at half of the fitted maximal effect. The essentials:
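PXR-Luc HepG2 cells (CYP3A4 promoter-driven luciferase) were seeded in medium with 5% charcoal-stripped FBS, left 5 hr at 37 C, then exposed to compounds in DMSO for 24 hr. Luminescence was read after ONE-Glo addition.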

The target in assay [8] is Nuclear receptor subfamily 1 group I member 2 (Rattus norvegicus) (UniProt Q9R1A7). As to the kind of experiment: Rat pregnane X receptor (rPXR) activation by small molecules, qHTS assay (AID 1346983). Further: nearly all actives have a fitted effect of over 20% in size. Particulars: rPXR luciferase reporter cells, One-Glo luminescence, 24 h; max activation: hits give high values. The essentials:
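Cell-based rPXR luciferase reporter assay, 2,000 cells per well, rested 5hr at 37 C before compound addition in DMSO, then 24 hr at 37 C. One-Glo reagent was added and luminescence read after 30 min at room temperature.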

For assay [9], the target named is Nuclear receptor subfamily 1 group I member 2 (Homo sapiens) (UniProt O75469). Kind of assay: CYP3A4 induction through human pregnane X receptor (PXR) by small molecules, qHTS assay (AID 1346984). Further: nearly all actives have a fitted effect of over 40% in size. An outline of the steps:
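DPX-2 cells (HepG2 co-transfected with PXR and CYP3A4 promoter-luciferase) treated with compounds 24 h at 37C; luciferin-IPA CYP3A4 substrate 3uM final added for 3 h, then One-Glo; luminescence read. qHTS format.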

Assay [10] shares this target. As to the kind of experiment: Human pregnane X receptor (PXR) activation by small molecules, qHTS assay (AID 1346985). Further: nearly all actives have a fitted effect of over 40% in size. Further: potency means the concentration at half of the fitted maximal effect. An outline of the steps:
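DPX-2 cells (HepG2 co-transfected with a PXR response element and a CYP3A4-promoter luciferase construct) were seeded at 2,000 per well, rested 5 hr at 37C, then exposed to DMSO-dissolved compounds for 24 hr. Activation was read as luciferase luminescence.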

The structures appear in SMILES notation. Unmarked numbers belong to inactive results. Results filed as inconclusive are left out. Calls of active or inactive are those of the source. The call rests on the fitted dose curve; in most records, active means well fitted curve in the direction sought with a large enough effect in the repeat runs; inconclusive means weak or mixed curves; inactive means no such curve, though single readings can be large; an effect the other way counts as inactive or inconclusive.
On the % scale 0 is the no-effect control and ±100 the full control effect.

Sequence of Nuclear receptor subfamily 1 group I member 2 (Rattus norvegicus) (Q9R1A7 whole entry, looked up): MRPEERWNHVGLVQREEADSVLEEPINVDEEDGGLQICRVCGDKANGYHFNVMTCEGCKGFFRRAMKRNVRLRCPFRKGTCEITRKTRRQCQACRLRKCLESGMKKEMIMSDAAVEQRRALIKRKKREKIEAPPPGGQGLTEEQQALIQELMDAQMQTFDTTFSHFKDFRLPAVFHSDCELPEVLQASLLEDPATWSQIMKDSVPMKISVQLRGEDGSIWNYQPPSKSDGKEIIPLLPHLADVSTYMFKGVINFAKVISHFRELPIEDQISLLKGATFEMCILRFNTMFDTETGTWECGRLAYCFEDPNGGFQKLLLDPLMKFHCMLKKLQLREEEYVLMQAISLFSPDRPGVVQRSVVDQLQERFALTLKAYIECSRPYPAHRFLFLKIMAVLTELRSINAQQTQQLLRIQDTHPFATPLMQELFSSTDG
Sequence of Cytochrome P450 2D6 (Homo sapiens) (P10635 whole entry, looked up): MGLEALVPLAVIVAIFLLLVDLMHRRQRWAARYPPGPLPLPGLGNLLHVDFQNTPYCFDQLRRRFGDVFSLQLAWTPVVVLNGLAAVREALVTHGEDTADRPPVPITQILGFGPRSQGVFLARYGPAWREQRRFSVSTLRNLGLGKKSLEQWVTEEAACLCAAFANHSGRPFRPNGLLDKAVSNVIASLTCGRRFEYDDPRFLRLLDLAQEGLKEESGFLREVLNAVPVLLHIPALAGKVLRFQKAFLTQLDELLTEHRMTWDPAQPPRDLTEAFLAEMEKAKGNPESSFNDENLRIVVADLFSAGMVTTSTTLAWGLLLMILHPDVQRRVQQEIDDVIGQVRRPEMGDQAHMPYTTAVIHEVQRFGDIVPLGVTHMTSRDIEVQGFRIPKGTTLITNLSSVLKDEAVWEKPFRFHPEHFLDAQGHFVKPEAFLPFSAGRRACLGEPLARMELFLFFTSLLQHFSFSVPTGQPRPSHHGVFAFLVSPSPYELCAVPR
Sequence of Nuclear receptor subfamily 1 group I member 2 (Homo sapiens) (O75469 whole entry, looked up): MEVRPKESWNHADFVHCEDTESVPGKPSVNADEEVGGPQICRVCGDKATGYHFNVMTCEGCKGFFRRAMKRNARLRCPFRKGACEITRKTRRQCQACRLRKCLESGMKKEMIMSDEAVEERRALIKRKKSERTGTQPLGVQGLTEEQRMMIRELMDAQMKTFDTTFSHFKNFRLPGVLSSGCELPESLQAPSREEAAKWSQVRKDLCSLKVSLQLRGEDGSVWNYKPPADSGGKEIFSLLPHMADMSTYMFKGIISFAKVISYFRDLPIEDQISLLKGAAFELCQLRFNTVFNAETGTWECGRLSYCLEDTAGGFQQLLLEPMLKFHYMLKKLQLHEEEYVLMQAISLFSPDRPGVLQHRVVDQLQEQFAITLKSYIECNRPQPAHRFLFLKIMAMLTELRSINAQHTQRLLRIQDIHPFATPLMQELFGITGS

For the compound `COCCO`, the Potency result in [1], in assay [3], in assay [4], in assay [5] and in [6] was “inactive” in each case. The compound was called inactive in [2].

Turning to `CCCCOCCOCCOCCOCCO`, the Potency result in [1], in assay [3], in assay [5] and in assay [7] was “inactive” in each case. In assay [2], the call was inactive.

Turning to `CC[C@H](C)[C@@H](C(=O)O)n1sc2ccccc2c1=O`, the Potency entry in [1], in assay [3], in [4], in assay [5] and in assay [6] was “inactive” in each case. For the same compound, the outcome in [2] was inactive.

On to `CCCCCCOC(=O)CCC`, for which the Potency result in [1], in assay [3], in [5], in [7] and in assay [6] was “inactive” throughout. In addition, the outcome in [2] was inactive.

Regarding `SC1CCCC1`, the Potency entry in assay [1], in assay [3], in [5], in assay [7] and in assay [6] was “inactive” each time. Moreover, the call in [2] was inactive.

On to `Cc1ccc(O)c([C@H](CCN(C(C)C)C(C)C)c2ccccc2)c1`, for which the values for the Potency in [1] and in assay [6] were 11.9 µM (active) and 3.09 µM (active), respectively. In addition, the call in [2] was inactive. In addition, the Potency result in assay [3] and in assay [4] was “inactive” in each case. In addition, in assay [8], the max activation was 2.91%.

On to `CCCCC(CC)(CO)CO`, for which the Potency entry in assay [1], in assay [3], in assay [4], in assay [5] and in assay [6] was “inactive” throughout. For the same compound, in assay [2], the result was inactive.

Consider `C=CC(=O)OCCOC(=O)CCC(=O)O`, for which the Potency entry in assay [1], in [3], in assay [4], in [7] and in [6] was “inactive” in each case. For the same compound, in assay [2], the result was inactive.

For `O=S(=O)(O)c1ccc(O)c2ncccc12`, the Potency entry in assay [1], in assay [4] and in [7] was “inactive” each time. For the same compound, the result in [2] was inactive.

For the compound `Cc1cccc(OCCOc2cccc(C)c2)c1`, the Potency entry in assay [1], in assay [3], in assay [5] and in [6] was “inactive” each time. Moreover, the call in [2] was inactive. Besides, in [7], the Potency is 18.3 µM (active).

As for `CCCCCCCCN(C)C`, the Potency result in [1], in assay [3], in assay [5] and in [6] was “inactive” each time. Moreover, the compound was classed as inactive in [2].

Regarding `Nc1nc(N)c(-c2ccccc2)s1`, the Potency result in assay [1], in [4], in assay [5], in [7], in assay [9] and in [10] was “inactive” throughout. Besides, the Potency result in assay [6] is “inactive”. The compound was called inactive in [2]. The max activation in assay [8] was -3.93%.

With `CCCCCCCCCCCCC(=O)O`, the Potency entry in assay [1], in assay [4], in [5] and in assay [6] was “inactive” in each case. For the same compound, the compound was called inactive in assay [2].

Turning to `CC(C)(C)C1CCCCC1O` (stereo not given), the Potency entry in assay [1], in [4], in [5] and in assay [6] was “inactive” throughout. The outcome in assay [2] was inactive.

For `OCC1CC2CC1C1CCC(CO)C21` (stereo not given), the Potency entry in assay [1], in [3], in assay [5], in assay [7] and in assay [6] was “inactive” throughout. Further, the compound was called inactive in [2].

In the case of `CC(C)CCCC(C)CCO` (stereo not given), the Potency entry in [1], in [3], in [5], in [7] and in [6] was “inactive” throughout. Moreover, the outcome in [2] was inactive.

For `Cc1ccc(C(=O)C(C)CN2CCCCC2)cc1` (stereo not given), the Potency result in [1], in assay [3], in assay [5], in assay [9] and in assay [10] was “inactive” throughout. The compound was called inactive in assay [2]. Further, the max activation in assay [8] is -1.62%. Further, in [6], the Potency was 0.977 µM (active).

Turning to `NC1CCN(c2nc3c(cc2F)c(=O)c(C(=O)O)cn3-c2ccc(F)cc2F)C1` (stereo not given), the Potency result in [1], in [4], in [5] and in assay [6] was “inactive” each time. Besides, the result in assay [2] was inactive. For the same compound, the max activation in [8] was -4.88%.

In the case of `CC(C)NCC(O)c1cc(O)cc(O)c1` (stereo not given), the Potency entry in assay [1], in assay [3], in [5], in assay [9], in assay [10] and in assay [6] was “inactive” throughout. Moreover, the result in [2] was inactive. The max activation in assay [8] is -6.91%.

As for `Oc1ccc(C(O)CNCCCCCCNCC(O)c2ccc(O)c(O)c2)cc1O` (stereo not given), the Potency entry in assay [1], in [4], in assay [5], in [7], in assay [9] and in assay [10] was “inactive” each time. Further, in assay [2], the call was inactive. In addition, the max activation in assay [8] was -3.6%.

Consider `COc1ccc2[nH]c(S(=O)Cc3ncc(C)c(OC)c3C)nc2n1` (stereo not given), for which the Potency result in assay [1], in assay [4], in assay [5] and in assay [9] was “inactive” throughout. The compound was classed as inactive in assay [2]. Further, the values for the Potency in assay [7] and in [10] were 18.8 µM (active) and 25.1 µM (active), respectively.

Consider `CCCCCOC(=O)c1ccc(O)cc1`, for which the Potency entry in assay [1], in assay [4] and in [5] was “inactive” in each case. In assay [2], the call was inactive. Also, in [6], the Potency was 71.8 µM (active).

With `CC(CN)CCCN` (stereo not given), the Potency entry in assay [1], in assay [4] and in assay [5] was “inactive” in each case. The compound was called inactive in [2]. The Potency in assay [7] was 24.3 µM (active); in [6], 22.4 µM (active).

In the case of `CCOC(=O)C1=C(C)NC(C)=C(C(=O)OC)C1c1cccc([N+](=O)[O-])c1` (stereo not given), the Potency entry in [1], in assay [4], in assay [5] and in assay [6] was “inactive” in each case. Further, the compound was classed as inactive in assay [2].

As to `O=C(O)COC(=O)Cc1ccccc1Nc1c(Cl)cccc1Cl`, the Potency result in assay [1], in assay [4], in [5], in [9], in [10] and in assay [6] was “inactive” throughout. The compound was called inactive in [2]. Also, the max activation in assay [8] was -0.166%.

As to `CCCCOc1cc(C(=O)OCCN(CC)CC)ccc1N`, the Potency entry in [1], in assay [3] and in assay [5] was “inactive” in each case. The compound was classed as inactive in assay [2]. Also, the max activation in [8] is -4.73%.

Regarding `CC1=CCC(C(C)C)C=C1` (stereo not given), the Potency result in assay [1], in assay [3] and in [5] was “inactive” in each case. The call in assay [2] was inactive. For the same compound, the Potency in assay [7] was 30.6 µM (active); in [6], 71 µM (active).
